# Only some compounds are listed: those with a hit (about 19% of all), similar ones and a draw of the others.
# CHX counter – affects cycloheximide protein synthesis inhibition readout, counter-screen. cell reporter, cycloheximide protein synthesis inhibition counterscreen. max response, %. actives 12% (n = 300,000). AID 2314; in the data active = max response mostly above about 13%, no sharp cut-off; inactive = mostly below about 14%; note: read at 38.3 µM for the half of the compounds with a filed dose; 0% is about no effect
# Pf growth 96h – P. falciparum growth inhibition at 96 hours; P. falciparum luciferase reporter growth, 96 h; Potency, µM (titrated, usually from 28.7 µM), for inactives: top-dose activity change, negative = inhibition, actives largely listed as inhibitors; actives 6.9% (n = 320,000); AID 504834; note: potency is the fitted concentration of half-maximal effect; % is set by controls: 0 for no effect and ±100 for the full control effect
#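 Readout is luminescence from an integrated firefly luciferase in P. falciparum. Red cells, 2% hematocrit and 0.05% parasitemia final, were cultured with compound through two parasite generations (96 hours) at 37 C, 5% CO2.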
# Pf growth 48h – P. falciparum growth inhibition at 48 hours (one generation). P. falciparum luciferase growth in erythrocytes, 48 h. Potency, µM (doses to about 28.7 µM), without a hit: top-dose activity change, negative = inhibition, actives largely listed as inhibitors. actives 5.9% (n = 310,000). AID 504832; note: potency is the fitted concentration of half-maximal effect; % is set by controls: 0 for no effect and ±100 for the full control effect
#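 Growth was read as firefly luciferase luminescence after a 48 h, 37 C, 5% CO2 exposure of compounds to reporter-bearing P. falciparum cultures (0.1% parasitemia, 2% hematocrit final) in Albumax-supplemented RPMI 1640.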
# Marburg entry inh – inhibitors of Marburg virus binding or cell entry | AID 540276 | actives 1.8% (n = 300,000) | Marburg virus pseudotyped entry inhibition, cell reporter | Potency, µM (doses to about 37.8 µM), for inactives: top-dose activity change, negative = inhibition, actives largely listed as inhibitors; calls by dose curve; tested in HEK293 cells; note: potency is the fitted concentration of half-maximal effect; % is set by controls: 0 for no effect and ±100 for the full control effect
# LASV entry inh – blocks Lassa virus binding to or entry into cells; Lassa virus pseudotype entry inhibition, cell reporter; Potency, µM (top dose mostly 37.9 µM), for inactives: at the highest dose activity change, negative = inhibition, actives largely listed as inhibitors; actives 1.2% (n = 300,000); AID 540256; calls by dose curve; tested in HEK293 cells; note: potency is the fitted concentration of half-maximal effect; % is set by controls: 0 for no effect and ±100 for the full control effect; nearly all actives have a fitted effect of over 50% in size
# Shiga inhibitor – blocks Shiga toxin action in Vero cells; AID 2315; actives 9.2% (n = 290,000); Vero cells, Shiga toxin protein synthesis inhibition reporter; inhibition, % at 38.7 µM; in the data active = inhibition mostly above about 28%, no sharp cut-off; inactive = mostly below about 43%; note: 0% is about no effect
# * hit, by the source's call; i = inactive; ? = inconclusive; . = no result given; [ ] = another dose, or the depositor's remark. Unless noted, calls come from the whole dose curve; as a rule, active = well fitted inhibition curve with a large enough effect; inconclusive = small, poorly fitted or top-dose-only effect, or another doubt; inactive = no such curve, though single readings can be large or run the other way.
SMILES,CHX counter,Pf growth 96h,Pf growth 48h,Marburg entry inh,LASV entry inh,Shiga inhibitor
Cc1ccc(NC(=O)Cc2ccc(Cl)c(Cl)c2)cc1S(=O)(=O)N(C)C,8,-77%,5%,?,13µM*,8
O=C1COc2ccc(S(=O)(=O)CCC(=O)N3CCN(c4cccc(Cl)c4)CC3)cc2N1,-1,32%,-14%,.,.,-5
CCN(CC)C(=O)Cn1cc(C(=O)C(=O)N(C)C2CCN(C)CC2)c2ccccc21,-2,25%,60%,0%,9%,12
c1ccc(-c2nc(N3CCOCC3)s[n+]2-c2ccccc2)cc1,57*,91%,79%,?,12%,40*
O=C(C1CCC(=O)N1Cc1ccc(F)cc1)N1CCC2(CC1)OCCO2 (stereo not given),1,?,-1%,2%,-5%,-1
COc1cc(C2Nc3ccccc3C(=O)N2c2ccc3c(c2)OCCO3)ccc1OCC(C)C (stereo not given),31*,.,-22%,?,?,61*
NC(=S)Nc1cnc2ccccc2c1,27*,48%,57%,2%,27%,56*
O=C(NCCc1ccccc1)c1n[nH]c(=O)c2ccccc12,27*,-27%,26%,2%[46.1 µM],6%,26
CCOc1ccc(-c2nnc(SCC(=O)NCCc3ccccc3)nc2-c2ccc(OCC)c(OC)c2)cc1OC,.,.,.,.,-22%[46.1 µM],.
O=C(NC(=S)NCc1cccnc1)c1ccc([N+](=O)[O-])cc1,7,33%,?,.,.,-4
Cc1ccc(S(=O)(=O)N2CC3CCCN3c3ccc(C(F)(F)F)cc32)cc1 (stereo not given),-3,?,10µM*,?,?,-7
Cc1ccc(S(=O)(=O)N(CC(=O)N2CCCCC2)c2cccc(C)c2)cc1,-3,?,?,6%,-10%,5
C=CCSSSCC=C,.,-29%,1%,.,.,.
COc1ccc(Nc2c(-c3ccco3)nc3ccc(C)cn23)cc1,31*,?,?,.,.,38
CCOc1cccc(CN2CCC(Oc3ccc(C(=O)N4CCCC4)cc3)CC2)c1,9,?,?,-24%[46.1 µM],20%[46.1 µM],16
CC(C)N(Cc1cnn(C)c1)Cc1nc(COc2ccccc2)no1,-5,77%,-17%,3%[46.1 µM],12%,-11
O=C(Cn1ncc(N2CCCC2)c(Cl)c1=O)c1ccc(Cl)cc1,38*,245%,146%,?,-12%[46.1 µM],90*
Cc1occc1C(=O)N/N=C/c1ccc(Br)s1,42*,30%,23%,?,-1%,63*
c1ccc(-c2noc(C3CCC3)n2)nc1,28*,77%,61%,0%,?,50*
OCCCNc1c2ccccc2nc2ccccc12,-6,28%,5.2µM*,7.1µM*,?,-5
CCCCCCCCCC(=O)N/N=C/c1ccc(C)s1,4,.,18%,?,9.2µM*,-10
Cc1ccc(NC(=O)COC(=O)/C(=C/c2cccs2)c2cccs2)cc1S(=O)(=O)N(C)C,31*,5%,40%,?,11µM*,89*
Cc1cc2c(c(=O)n1Cc1cccnc1)C(c1ccccc1)C(C#N)=C(N)O2 (stereo not given),-1,3%,?,-5%,-7%,-9
CCN(CC)CC(C)CNC(=O)CN1C(=O)CSc2ccc(S(=O)(=O)N3CCOCC3)cc21 (stereo not given),-6,13µM*,-8%,4%,15%[46.1 µM],-13
O=C(CCc1ccccc1)Nc1ccccc1,-2,?,25%,?,?,27
SMILES,CHX counter,Pf growth 96h,Pf growth 48h,Marburg entry inh,LASV entry inh,Shiga inhibitor
O=C1/C(=C/c2ccncc2)SC(=S)N1Cc1ccccc1,-6,?,-18%,11µM*,-26%,-8
Cc1ccccc1CN(C)c1ccc(S(=O)(=O)N2CCN(C)CC2)cn1,.,20%,-11%,.,.,.
CCC1CCc2sc(C(=O)OCC(=O)N(CCOC)c3c(N)n(Cc4ccccc4)c(=O)[nH]c3=O)cc2C1 (stereo not given),.,10µM*,?,-9%,-22%,.
O=C(CCN1C(=O)C2CC=CCC2C1=O)Nc1ccccc1Cl (stereo not given),0,21%,5%,4%[46.1 µM],27%[46.1 µM],-5
NC(=O)c1ccccc1N/C=C/C(=O)c1ccco1,30*,-11%,107%,-17%,20%,69*
COP(=O)(OC)C(Nc1ccc(Cl)cc1)c1ccccc1 (stereo not given),-2,0%,0%,.,.,.
COc1ccccc1NS(=O)(=O)c1ccc(O)c(C(=O)OCc2cccc([N+](=O)[O-])c2)c1,13,6%,-13%,-17%,-5%,21
CC(=O)n1cc([C@@H]2C=C(C(=O)Nc3ccccc3)O[C@H](OCc3ccc(CO)cc3)C2)c2ccccc21,13,5.9µM*,?,.,.,15
Oc1ccc2ccccc2c1CN1CCCCC1,.,.,.,-5%[46.1 µM],7%[46.1 µM],.
CNC(=S)N/N=C/c1cn(CCOc2cccc(OC)c2)c2ccccc12,10,?,?,?,?,103*
CN(C)S(=O)(=O)c1ccc(NC(=O)Cn2nc(-c3ccc4c(c3)OCCO4)ccc2=O)cc1,.,.,.,1%[46.1 µM],1%,.
O=C(N/N=C/c1ccccc1OCc1ccccc1)c1cccnc1,13*,44%,3%,-26%,-19%,8
CCC(C)c1ccc(O)c(NC(=S)NC(=O)c2cccnc2)c1 (stereo not given),12,26%,?,?,3%[46.1 µM],-1
CC(=O)N(c1c(C)n(C)n(-c2ccccc2)c1=O)C1(C(=O)NC2CCCCC2)CCCCC1,-4,?,-8%,8%,17%,11
C[n+]1ccc(/C=C/c2c[nH]c3ccc(F)cc23)cc1,-2,?,0.37µM*,.,.,-4
O=C(CN1CCN(S(=O)(=O)c2ccc(Br)cc2)CC1)Nc1ccc(F)cc1,-1,19%,4.1µM*,?,?,-5
Cn1cnnc1SCC(=O)c1ccc(OC(F)F)cc1,-2,-4%,.,21%,1%,-6
CC(C(=O)N(C)Cc1ccccc1)N1CCN(C/C=C/c2ccccc2)CC1 (stereo not given),-1,-60%,?,?,-28%[46.1 µM],-7
CN1CCN(c2ccc([N+](=O)[O-])c(-n3nc(-c4ccccc4)c4ccccc4c3=O)c2)CC1,2,8.3µM*,?,?,?,-18
COc1cc(C(c2c(O)c3ccccc3oc2=O)c2c(C)n(C)n(-c3ccccc3)c2=O)ccc1OCC(=O)O (stereo not given),.,.,.,25%[46.1 µM],8%[46.1 µM],.
COc1ccc(-c2nc(C#N)c(N3CCC(C)CC3)o2)cc1,16*,-9%,-11%[0.00184 µM],?,-12%[46.1 µM],13
CC(C)c1ccc(NC(=S)NNC(=O)c2cccnc2)cc1,13,41%,30%,.,.,19
COc1cc(OC)c(OC)cc1/C=C/c1ccnc2ccccc12,.,.,.,?,-23%,.
CC(=O)Nc1ccnc(-c2cccnc2)n1,-3,137%,11%,19%,5%,-16

# Assay outcomes deposited in PubChem BioAssay by National Center for Advancing Translational Sciences (NCATS).
